For 40 sequences, PBM binding z-score results are on record in the supplement of paper PMC6555819.

The test system of this assay is VDR:RXRa (NR concentration 270 nM, RXRa partner concentration 90 nM). In words: PBM binding z-score (relative to random genomic background probes); higher = stronger binding; sequences stand for … in GC…GCGATTGACAGCGTAGAATGAAGG
The protocol:
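Protein-binding microarray (Agilent 4x180K custom design, double-stranded 60-nt probes: 5' GC cap, 34-nt variable region, 24-nt constant primer region; full probe sequence given). Purified or IVT nuclear receptor:RXRα heterodimers (3:1 NR:RXRα, mostly 270:90 nM) or homodimers were incubated for 1 h in PBS with 2% milk and no ligand, then detected with Alexa488 antibodies. Fluorescence from o1-orientation probes (~5 replicates averaged) was converted to z-scores against 500 random hg19 background probes. Variable regions are seed direct-repeat (DR0–DR5) sites, all their single-nucleotide variants and half-site ablations.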
Sequence CCTCGGAGGACAGAAGGTGAGAGCTGTCCGCTTT came in with a PBM binding z-score of -0.483. Next, TTTGCTAGGTCAGTTGGTCAGCTAACGAGCTGCC: 0.134; AGAACGAGGGCACGCAGAGTTGATAGCAGAGTAG: 2.02; CGAACTAGGTCATCCACGACAGTGAATACATTGA: 2.18. As for GTACCAAGGTGAATAGGTCGTCGATGAGTAGGCG, the figure is 0.97; as for TTACCAAGGTGAAGGTCATTGATCCCTCTGTAGA, 3.43; as for TCTAGTTAGTCACGGAGGTCACACACGACGGGTA, 4.24. As for TGAATGAGGATATAAGATCAGGGAACGTTGCAAA, the figure is -0.113; as for ACATGTAGGTTACATCCGGGTCATTCAGGCTATG, 4.11; as for CCTTACGGGTCACTCCAGCTTATAGCATCGGAGT, 2.73. For the sequence CGTCCAAGGTCAATGCTAGTTCAGTGAAAGCATT, the PBM binding z-score was determined as 4.84. Next, ACTATTAGTTGAGACGATGGCAACCGATAGGTTG: -0.293.

CCTCTGAGGACAACAGGAGGTCAGAGCTGCCAGA registered a PBM binding z-score of 2.17. Turning to AATACAGGGTCATCGTAGCCCAGAGTACGCACAG, the PBM binding z-score was 4.83. As for CAGCCTAGGTCAGTGCCAGTATAGGAGGAACGTT, the figure is -0.0475; as for TCGAGTAGGTTAGTCGGGGCATTAAGCCAACATA, 1.66; as for GTACCGAGGTGAATAGGTCGTTGATGAGTAGGCG, 1.14.

For the sequence ATCGAAAGGTCGAGGTGAGGATAGAGAAAGGGAA, the PBM binding z-score came out at 2.63. With GCTAGTTGTTCAGTAAAAGGTCACACACCGGTCG, the PBM binding z-score is 3.93.

In turn, ACTTACGGGTAAACGAGGTTATAGCACGCGTATA had a PBM binding z-score of 4.1.

Regarding CGTACTAGGTCAAGGACAGTGAATCTCCGCACGC, the PBM binding z-score is 1.33. As for CCTAGCAGGCTAATCTGGGTCACTCAAGGCTTGA, the figure is 0.385; as for CTCGAAAGGTCGGGCTCAGGTGAGTATACCAAAC, 1.5; as for CGTCAAAGTTCTACTAAGGTAACGTAAAGCACGC, 0.34. Next, TCTTGAAGATCAAGCAGGTTAAGAAAGCCTGAGT: 0.401; CGTTACGGGTCACTGACAGGTTATAGCATTTGGA: 3.87.

CAGCCTAGGTCAGGGCCACTATAGGAGGAACGTT showed a PBM binding z-score of 0.305. Next, ATCGAAAGGTCGAAGGTGAGTATCCCCACCCGAA: 2.53; CAAACTAGGTTAAGGTCAAAGTCGGTTTGTGCCA: 4.8; CCTACTGGGCCAAGGTCAATGATCAGTCAAAGCA: 2.24.

For TGAATGAGGTTATAAGATTAGGGAACGTTGCAAA, the PBM binding z-score was 1.12.

The sequence ATATGTAGGTTATCTGGTCATTCAGTTTGCGCAT returned a PBM binding z-score of 2.12.

Consider ACAGTCAGGTGAGTGAAGGTAACTCAGCTGGACG, for which the PBM binding z-score was -0.663. Sequence GTACCAAGGTGAATAGGTCGTTGAGGAGTAGGCG returned a PBM binding z-score of 0.845. For the sequence TCTAGCAGGCCAGAGGGTCGCTCAAGAGGTACGG, the PBM binding z-score was -0.181. As for TCATATAGGTAATACAGGTGAAATTCGGCATCTA, the figure is 1.12; as for CCAGACAGGTTAGAAGGTAACTCAGCCTCGATTA, 0.114; as for TTTTGTAGATCAACAGGAGGTTAAGAAAGATCGA, 0.859. AGAAGGAGGTTACCAAAGATCAGGGAAACGCTTG had a PBM binding z-score of 0.838. As for CCGACTGGGGCTAGGTTACCATAACGCACAGCCA, the figure is -0.65.
